Assay outcomes as filed in PubChem BioAssay.
Hits are enriched below; roughly 2.3% of the tested compounds scored in any of these assays.
Mcl-1 Bim block – inhibitors of Bim-Mcl-1 interaction, human; AID 1009; 190,000 compounds, 0.1% hits; inhibition, % at 10 µM; Bead-based flow cytometry, Bim peptide-Mcl-1 binding; in the data active = inhibition above about 40%
Target sequence (Q07820 whole entry, looked up): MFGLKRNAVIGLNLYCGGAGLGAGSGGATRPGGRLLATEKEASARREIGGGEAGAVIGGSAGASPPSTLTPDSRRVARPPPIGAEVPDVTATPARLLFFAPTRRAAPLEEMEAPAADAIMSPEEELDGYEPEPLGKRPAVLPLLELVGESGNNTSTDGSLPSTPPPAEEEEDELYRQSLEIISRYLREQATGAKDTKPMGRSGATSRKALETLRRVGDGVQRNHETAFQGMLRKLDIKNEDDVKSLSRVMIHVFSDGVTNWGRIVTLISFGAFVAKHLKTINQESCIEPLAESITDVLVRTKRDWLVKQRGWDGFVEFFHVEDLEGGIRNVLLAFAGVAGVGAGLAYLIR
Mcl1-Noxa inh – disrupts binding of human Mcl-1 to Noxa peptide; TR-FRET Mcl-1/Noxa peptide binding, 2 h; inhibition, % at 21.7 µM; 220,000 compounds, 1.5% hits;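 active = compounds that cut the protein-peptide binding signal by more than 50% relative to plate controls in a single-dose test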;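 note: His-tagged Mcl-1 with rhodamine Noxa BH3 peptide and terbium anti-His antibody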
GLD-1 RNA inh – GLD-1-TGE RNA interaction inhibition (C. elegans); purified GLD-1 + fluorescein TGE RNA, fluorescence polarization; inhibition, % at 5.96 µM; 320,000 compounds, 0.44% hits;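 active = percent inhibition above a per-plate cutoff, the plate mean of test compounds plus 3 SD, cut at about 30% in these data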
Mcl1 Bid PPI – Mcl-1/Bid interaction inhibition. Q07820. TR-FRET Mcl-1/Bid-Dy647 peptide binding, 1536-well. inhibition, % at 21.7 µM. 220,000 compounds, 0.97% hits;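 active = compounds that cut the binding signal by more than half at the single screening dose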;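 note: His-tagged Mcl-1 with europium anti-His antibody binding Bid BH3 peptide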
MCL1-BIM inh – MCL1-BIM-BH3 interaction inhibition (human). 320,000 compounds, 0.68% hits. AID 2057. GST-MCL1 / FITC-Bim-BH3 fluorescence polarization. Q07820. inhibition, % at 10.9 µM;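 active = inhibition above the mean inhibition of all tested compounds plus 3 SD, set per campaign, cut at about 40% in these data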;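 note: higher means more loss of mP so more displacement of Bim peptide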
Bcl-xL primary – inhibitors of human Bcl-xL; GST-Bcl-xL / FITC-Bim BH3 peptide fluorescence polarization; inhibition, % at 10.9 µM; 320,000 compounds, 0.7% hits; AID 2129;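 active = inhibition above the mean of all tested compounds plus 3 SD, cutoff set per campaign, cut at about 30% in these data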;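 note: inhibitors lower millipolarization by displacing the labeled peptide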
Target sequence (Q07817 whole entry, looked up): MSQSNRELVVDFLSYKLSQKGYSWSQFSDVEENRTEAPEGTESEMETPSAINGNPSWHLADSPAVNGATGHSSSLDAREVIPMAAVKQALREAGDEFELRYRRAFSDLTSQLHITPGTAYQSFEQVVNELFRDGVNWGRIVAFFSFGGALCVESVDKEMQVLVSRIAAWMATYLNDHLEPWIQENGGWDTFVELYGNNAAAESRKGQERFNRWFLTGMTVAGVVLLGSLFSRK
Hits are given with their value; n = inactive; x = no result shown.

SMILES | Mcl-1 Bim block | Mcl1-Noxa inh | GLD-1 RNA inh | Mcl1 Bid PPI | MCL1-BIM inh | Bcl-xL primary
O=C(CSc1cccc2cccnc12)N/N=C/c1cccc(O)c1 | n | n | n | n | n | n
CCOC(=O)C1CCCN(Cc2ccccc2OCC)C1 (stereo unspecified) | n | n | n | 98 | n | n
NC(=S)N/N=C/c1coc2c(ccc3ccccc32)c1=O | n | n | n | 76 | n | n
C=CCN1C(=O)/C(=C2/C(=O)N(CC(=O)O)c3ccccc32)S/C1=N/c1nccs1 | n | 89 | x | n | x | x
Cc1cc(/C=N/Nc2ccc([N+](=O)[O-])cn2)c(C)n1-c1ccc(C(=O)O)cc1 | n | 99 | n | 66 | n | n
CCOC(=O)c1[nH]ncc1CN1CCc2ccc(NC(=O)C3CCCO3)cc2C1 (stereo unspecified) | x | x | n | x | n | n
Cc1cccn2c(=O)c3cc(C(=O)NCCCn4ccnc4)n(C)c3nc12 | n | n | n | n | 47 | 44
O=C(Nc1ccc(F)cc1)Nc1ccc([N+](=O)[O-])cn1 | n | n | n | n | n | n
O=C(COC(=O)c1ccc[nH]c1=O)NCC12CC3CC(CC(C3)C1)C2 | x | x | n | x | n | n
Cc1cccc(-n2c(O)c(C=Nc3ccccc3-c3n[nH]c(=S)[nH]c3=O)c3ccccc3c2=O)n1 | x | n | n | n | n | n
O=C(Cc1ccc2cccnc2c1)c1ccc(O)cc1O | n | n | n | n | n | n
COc1ccc(N2CCN(C(=O)c3ccc4c(c3)OCO4)CC2)cc1 | n | n | n | 86.1 | n | n
CCN(CC)c1ccc(NC(=O)CSc2ccsc2[N+](=O)[O-])c(C)c1 | n | 66 | n | n | n | n
O=[N+]([O-])c1cc(Oc2cccnc2)cc([N+](=O)[O-])c1 | n | n | n | n | n | n
O=C(CN1C(=O)S/C(=C/c2cccn2-c2ccc(O)cc2)C1=O)N1CCCC1 | x | x | n | x | n | n
COc1ccc2[nH]c(O)c(N=NC(=O)Cc3cccs3)c2c1 | x | 61.3 | n | n | n | n
O=C(O)c1cccc(NC(=S)N/N=C/c2ccccc2OCc2ccc(Br)cc2)c1 | n | 52 | n | n | n | n
COc1ccc(C2=NN(C(=O)/C=C/c3ccccc3)C(c3ccccc3)C2)c(OC(C)=O)c1 (stereo unspecified) | n | n | n | n | n | n
C=C(C)C(=O)Nc1cccc(C2=NOC3(C2)C[C@H](C(N)=O)N(C(=O)/C=C/C)C3)c1 (stereo partly specified) | x | 76 | n | n | n | n
O=C(O)c1ccc(-n2c(/C=C/c3ccccc3)nc3ccccc3c2=O)cc1 | x | x | n | x | n | 30.3
CCCn1nc(C(=O)NNC(=O)c2cccc(C)c2)c2ccccc2c1=O | x | x | n | x | x | x
CCN(CC)S(=O)(=O)c1cccc(C(=O)N/N=C/c2cccc(O)c2O)c1 | n | n | n | n | n | n
O=C(CCNC(=O)c1ccccc1)NNC(=O)COc1ccccc1Cl | x | x | n | x | x | x
CCOc1ccc(/C=C/C(=O)Nc2ccc(N3CCOCC3)cc2)cc1 | n | n | n | 101 | n | n
CC(=O)n1cc([C@@H]2C=C(C(=O)N3CCN(Cc4ccc5c(c4)OCO5)CC3)O[C@H](OCCCCO)C2)c2ccccc21 | n | n | n | n | n | n
SMILES | Mcl-1 Bim block | Mcl1-Noxa inh | GLD-1 RNA inh | Mcl1 Bid PPI | MCL1-BIM inh | Bcl-xL primary
COc1cc(/C=C2\SC(=O)N(c3cccc(Cl)c3)C2=O)cc([N+](=O)[O-])c1O | n | 66 | x | 73 | x | x
CN(NC(=O)COc1ccccc1)c1ccccc1 | n | n | n | 94 | n | n
CCNC(=O)C1CCCN1S(=O)(=O)c1ccc2ccccc2c1 (stereo unspecified) | x | x | n | x | n | n
C=CCNc1ncnc2c1[nH]c1ccc(C)cc12 | n | n | n | n | n | n
CN(C)Cc1nc2c([nH]1)c(=O)n(C)c(=O)n2C | n | n | n | n | n | n
COc1ccc(-c2csc(Cc3nnc4n3CCCCC4)n2)cc1OC | n | 62 | n | 55 | n | n
Cc1nc2ccccn2c1-c1ccnc(=S)[nH]1 | x | 57 | n | n | n | n
CC(=O)c1cc(-c2ccccc2)n(CC(=O)N2CCC(C)CC2)c1C | n | n | n | n | n | n
CC(Oc1cccnc1[N+](=O)[O-])C(=O)Nc1cccc(Cl)c1 (stereo unspecified) | x | x | n | x | n | n
NS(=O)(=O)c1ccc(NC(=S)NC(=O)/C=C/c2ccco2)cc1 | n | 88.7 | n | n | n | n
O=C1C2C3C=CC(CC3)C2C(=O)N1c1ccc(F)cc1 (stereo unspecified) | x | x | n | x | n | n
O=C1CSC(=S)N1c1ccc(F)cc1 | x | x | n | x | n | n
O=C(Nc1nc(-c2ccccn2)cs1)c1ccc(Cl)s1 | n | n | n | n | n | n
Oc1ccc(Nc2nc(NCC3CCCO3)c3ccccc3n2)cc1 (stereo unspecified) | n | 54.6 | x | n | x | x
O=C(Nc1nnc(-c2ccco2)s1)C1CC1 | n | n | n | 77.3 | n | n
COC(=O)c1ccc(CN2CCc3ccccc32)cc1 | x | x | n | x | n | n
S=c1nccc(-c2ccc(Cl)cc2)[nH]1 | x | n | n | n | n | n
Cc1nnc(N2C(=O)C(O)=C(C(=O)c3ccco3)C2c2ccc(C(C)(C)C)cc2)s1 (stereo unspecified) | n | n | 31.5 | n | n | 33.0
CN(C)c1ccc(/C=N/NC(=O)COc2ccccc2)cc1 | n | n | n | n | n | n
OC(CNC1CCCCC1)COCCOc1ccc(Br)cc1 (stereo unspecified) | 49.0 | n | n | n | n | n
COc1cccc(/C=N/Nc2ncnc3c2[nH]c2ccc(C)cc23)c1OC | x | 100 | n | n | n | n
Cc1ccc(C(=O)N/N=C\c2ccc(-c3ccc(Cl)cc3)o2)cn1 | x | n | n | n | n | n
Cc1ccc2nc(Cc3ccc(N)cc3)[nH]c2c1 | n | n | n | n | n | n
Cc1ccc(C2C(C(=O)c3ccco3)=C(O)C(=O)N2c2ncccn2)cc1 (stereo unspecified) | x | n | n | n | n | n
Cc1ccc(OCCC(=O)OCC(=O)Nc2ccc3c(c2)OCCO3)cc1 | x | x | n | x | n | n
CC(=O)Nc1cccc(NC(=O)Nc2ccc(C(C)=O)cc2)c1 | n | n | n | 94 | n | n
O=C(Nc1nccs1)c1cc(-c2ccccc2)nc2ccccc12 | n | n | n | n | n | n
CC1=C(C#N)C(=O)N(C2CCS(=O)(=O)C2)C(=O)/C1=C\c1ccco1 (stereo unspecified) | x | 109.6 | n | 60.5 | 105.4 | 49.3
Cc1cc(OCCCN2CCCC2)ccc1Cl | x | x | n | x | n | n
O=C(Nc1ccc(Cl)c(Cl)c1)Nc1ccc([N+](=O)[O-])cn1 | x | 52.7 | n | n | n | n
